This excerpt belongs to a sample that is enriched for hits.
Methyltransferases – Primary Screen for Target Class Profiling of Small Molecule Inhibitors of Methyltransferases; purified enzyme, MTase-Glo SAH luminescence; stronger effect = lower value; calls only at 40 µM; 3.9% of 25,000 active; call rule not given here
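Each enzyme was assayed with SAM and its substrate. SAH formation detected by MTase-Glo luminescence; single-point 40 uM screen[…].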
MTase-Glo ctr – detection enzyme interference, methyltransferase counter-screen | 6% of 180 active | MTase-Glo coupled enzymes, SAH conversion luminescence, no MTase | shares compounds with Methyltransferases | Potency, µM (doses to about 57.3 µM), for inactives: top-dose activity change, negative = inhibition, actives largely listed as inhibitors; active means well fitted inhibition curve with a large enough effect; further: potency means the concentration at half of the fitted maximal effect
* = called active by the depositor; i = inactive; + = active, no number; [ ] = dose if it differs, or a comment. On the % scale 0 is the no-effect control and ±100 the full control effect.

SMILES | Methyltransferases | others
Nc1ccc(-c2nc3ccc(-c4nc5ccc(N)cc5[nH]4)cc3[nH]2)cc1 | i
CC1(C(=O)NCc2ccccc2)Cn2c(cc3ccccc32)C(=O)N1Cc1ccccc1Cl (stereo not drawn) | i
CCC(C)NC(=O)c1ccc2c(=O)n(CCC(C)C)c3nn(CC(=O)Nc4ccccc4)c(=O)n3c2c1 (stereo not drawn) | i
COc1ccccc1CN1C(=O)c2cc3occc3n2CC1(C)C(=O)NC1CCCCCCC1 (stereo not drawn) | i
Nc1ncnc2c1nc(Cl)n2C1OC2COP(=O)(O)OC2C1O (stereo not drawn) | i
Cc1cnc(-c2cccnc2)n1C1CCN(S(=O)(=O)c2ccc3c(c2)OCCO3)CC1 | i
COc1ccc(-c2cc3n(n2)CC(C)(C(=O)NCc2ccccc2)N(CCc2ccc(Cl)cc2)C3=O)cc1 (stereo not drawn) | i
c1cc(NC2CCNCC2)nc(-c2cnc3ccccn23)c1 | +
COCCN1C(=O)c2c(NC(C)=O)c3cc(OC)ccc3n2CC1(C)C(=O)NC1CCCCC1 (stereo not drawn) | i
O=C(Cn1c(=O)oc2cc(S(=O)(=O)NC3CCCC3)ccc21)NCc1cccs1 | i
O=C(Nc1cnc(Cl)nc1)c1ccc(F)c(F)c1 | i
CC(C)c1nccn1CCCNC(=O)c1ccc(N2CCCC(CO)C2)nc1 (stereo not drawn) | + | MTase-Glo ctr=0.9%
Cn1cnc(CN2CCNc3cc(Nc4ccccc4)ncc3C2)c1 | + | MTase-Glo ctr=3.3%[85.7 µM]
COc1cccc([S+](=O)([O-])N2CC(N3CCc4ccccc43)C2)c1 | i
c1ccc(-c2cc3c(cn2)NCCN(Cc2ccccn2)C3)cc1 | + | MTase-Glo ctr=-5.2%[85.7 µM]
CCCn1c(=O)c2ccc(C(=O)NC(C)CC)cc2n2c(=O)n(CC(=O)NC(C)C)nc12 (stereo not drawn) | i
c1ccc(-c2cc3c(cn2)NCCN(CC2CC2)C3)cc1 | + | MTase-Glo ctr=2.8%[114 µM]
COC(=O)[C@@H]1Cc2ncn(Cc3ccc(Cl)cc3)c2CN1CCCc1ccccc1 | + | MTase-Glo ctr=11.1µM*
O=C(NCc1ccccn1)C1CCN(c2cc(C3CC(O)C3)ncn2)CC1 (stereo not drawn) | i
Cc1ccc(-c2ccc(N)nc2)c2cccnc12 | + | MTase-Glo ctr=-6.0%
COc1ccc2c(c1)C(CN1CCN(CC(=O)OC(C)(C)C)CC1)=CC(C)(C)O2 | i
CC(=O)Nc1cccc(-c2cc3c(cn2)CN(Cc2ccccc2)CCN3)c1 | + | MTase-Glo ctr=-1.7%[85.7 µM]
c1ccc(Nc2cc3c(cn2)NCCN(Cc2cccs2)C3)cc1 | i
NCC(O)c1ccc(O)c(O)c1 (stereo not drawn) | +
O=C(NCc1ccccc1Cn1cccn1)c1ccc2cccc(F)c2n1 | i
SMILES | Methyltransferases | others
O=C(Nc1ccccc1Cl)c1cnc2ccc(C3CCNCC3)cn12 | i
CC(CCc1ccccc1)NC(=O)c1cc2n(n1)CC(C)(C(=O)NC1CCCC1)N(C)C2=O (stereo not drawn) | i
CCc1ccc(N2C(=O)c3cc4occc4n3CC2(C)C(=O)NC2CCC(C)CC2)cc1 (stereo not drawn) | i
CCCn1c(C)cnc1CCNC(=O)CC1CCN(C(C)=O)CC1 | i
CCc1cc2c(cc3n2CC(C)(C(=O)NC2CCCCCC2)N(CCN2CCCCCC2)C3=O)s1 (stereo not drawn) | i
O=C(Nc1ccccc1)N1CCC(N2CC3CCCN3C2=O)CC1 (stereo not drawn) | i
CCCn1c(C)c(CC(=O)NCC2COCCO2)c2c1CC(C)(C)CC2=O (stereo not drawn) | i
COc1ccnc(-c2nnc3ccc(Nc4cc(OC)c(OC)c(OC)c4)nn23)c1 | + | MTase-Glo ctr=-4.1%[85.7 µM]
CCOc1ccc(C2c3cccn3-c3sc4c(c3CN2C(=O)Nc2ccc(C)c(F)c2)CCCC4)cc1 (stereo not drawn) | i
O=C(Nc1ccccc1)c1cnc2c(c1)N(C(=O)Cc1ccc(O)cc1)CCC2 | + | MTase-Glo ctr=-5.5%[85.7 µM]
OC1(Cn2ccnc2)CCN(Cc2ccccc2Cn2cccn2)CC1 | + | MTase-Glo ctr=-1.5%
COc1cncc(Nc2cnc3ccc(-c4ccccc4OC)nn23)c1 | i
COc1ccccc1CNS(=O)(=O)c1ccc2c(c1)n(C)c(=O)n2C | i
CS(=O)(=O)NC1CCN(c2cc(C3CC(N)C3)nc(N)n2)CC1 (stereo not drawn) | i
O=C(Nc1ccccc1)c1cc2n(n1)CCN(C(=O)COc1ccccc1)C2 | i
Cc1nc2cccnc2n1CC1CCCN(S(=O)(=O)c2ccc3c(c2)OCCO3)C1 (stereo not drawn) | + | MTase-Glo ctr=-2.9%
CC(C)CNc1ccc2c(n1)C(C)(C(=O)NCc1cccnc1)CN(Cc1ccccc1)C2 (stereo not drawn) | i
C[C@H]1[C@@H](O)[C@H](O)C2[C@]3(C)C([C@@H](O)[C@H]4OC(=O)[C@@H]1[C@@]24C)[C@](C)(O)C=C[C@H]3O[C@@H]1O[C@H](CO)[C@@H](O)[C@H](O)[C@H]1O (stereo partly drawn) | i
O=C(c1ccncc1)N1CCCC(CN2CCCC2)CC1 (stereo not drawn) | i
CCN1CC(C(=O)N(C)Cc2ccc(Oc3ccccc3)cc2)CCC1=O (stereo not drawn) | i
COc1cccc(CCC(=O)N2CCC3(CC2)N=C(c2ccccc2)NO3)c1 | i
Cc1cc(-c2nc3ccncc3[nH]2)c(C)[nH]1 | + | MTase-Glo ctr=-3.1%[114 µM]
CN1C(=O)N(C)C2(CCN(CCc3ccccc3)C2)C1=O (stereo not drawn) | i
CCCOc1ccc(CN2C(=O)c3cc4sccc4n3CC2(C)C(=O)NC2CCCCCC2)cc1 (stereo not drawn) | i
COc1ccc(CC(=O)Nc2ccc(N3CCC(NCCc4c(C)n[nH]c4C)CC3)cc2)cc1 | i
SMILES | Methyltransferases | others
c1ccc(CC2=NOC3(CCN(Cc4c[nH]c5ccccc45)CC3)C2)cc1 | i
CCCn1c(=O)c2ccc(C(=O)NC(C)CC)cc2n2c(=O)n(CC(=O)c3cc(C)ccc3C)nc12 (stereo not drawn) | i
CS/C=C/C(=O)O[C@@H]1CCC2=CC(=O)C(=C(C)C)C[C@]2(C)[C@H]1C | i
COc1cccc([S+](=O)([O-])N2CCC23Cc2ccccc2NC3=O)c1 (stereo not drawn) | i
C=C1CCC(OC(C)=O)C2(C)CC3(O)OC(=O)C(C)=C3CC12 (stereo not drawn) | i
Cc1cnc(-c2cccnc2)n1CC1CCN(S(=O)(=O)c2ccccc2)CC1 | i
CCN(CC)Cc1cnc2c(C(=O)N3CCCN4CCC[C@H]4C3)cnn2c1 | + | MTase-Glo ctr=1.7%
O=C(N[C@H](c1ccccc1)C1CC(O)C1)c1ccc(-n2cccn2)cc1 (stereo partly drawn) | i
CC(=O)Nc1cccc(-c2ccnc(-c3nnc(C)n3Cc3ccccc3)c2)c1 | i
CC(C)[S+](=O)([O-])N1CCN(c2ccc(Cl)nn2)C(=O)C1 | i
Cn1cc(CN2CCOc3cc([S+](=O)([O-])Nc4ccccc4)ccc3C2)cn1 | i
COc1ccc2c(c1)C(COCc1ccc(C(=O)O)cc1)=CC(C)(C)CO2 | i
Cc1nn2c(c1-c1cccnc1N1CCOCC1)N(C(=O)c1cc3ccccc3n1C)CCC2 | i
COc1cccc(Cn2nc3n(C(C)C)c(=O)c4ccc(C(=O)NCC(C)C)cc4n3c2=O)c1 | i
